Results as given in the supplement of paper PMC7156485.
± gives the standard deviation of the averaged measurements.

Tests used:
Conditions in all cases: concentration: 10 µM; 24 h
[1] = tested on: HCC1569; test: cell number relative to DMSO (% of DMSO); higher = more cells (less growth inhibition / toxicity)
Method in brief: (§1)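 For HCC1569 and TDF cells, compounds at 10 µM were applied for 24 h at 37 °C in triplicate in 384-well plates. Cells were fixed in 3.7% formaldehyde, stained for H1.0 and with DAPI, and imaged at ×10 over six fields per well. The endpoint, H1.0 nuclear intensity or cell number, is shown as percent of the plate control using the median of replicates. Positional effects were smoothed for HCC1569 only.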

[2] = tested on: TDF; test: as above
Method in brief: as §1

[3] = tested on: TDF; test: H1.0 immunofluorescence intensity relative to DMSO (% of DMSO); higher = stronger H1.0 induction, active = 120 or more
Method in brief: as §1

[4] = tested on: HCC1569; test: H1.0 immunofluorescence intensity relative to DMSO (% of DMSO); higher = stronger H1.0 induction, active = 140 or more
Method in brief: as §1
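Throughout, for H1.0 immunofluorescence intensity relative to DMSO: TDF is a line of transformed human dermal fibroblasts of mesenchymal origin.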
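Throughout, for cell number relative to DMSO: TDF denotes transformed human dermal fibroblasts of mesenchymal origin.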

SMILES	cell number [1]	cell number [2]	H1.0 immunofluorescence intensity [3]	H1.0 immunofluorescence intensity [4]
CCS(=O)(=O)CCn1c([N+](=O)[O-])cnc1C [Tinidazole]	107	104	102 (inactive)	105 (inactive)
COc1cc2c3cc1Oc1c(OC)c(OC)cc4c1C(Cc1ccc(OC(=O)c5ccc([N+](=O)[O-])cc5)c(c1)Oc1ccc(cc1)CC3N(C)CC2)N(C)CC4 (stereo unspecified) [E6 Berbamine]	90.2	95.2	98.8 (inactive)	97.7 (inactive)
Cl.Cl.NCCNc1ncc(C(N)=O)c(Nc2cccc(C(F)(F)F)c2)n1.O.O [Syk Inhibitor II]	82.1	84.7	88.2 (inactive)	148 (active)
COc1ccccc1N1CCN(CCCNc2c(C)c(=O)n(C)c(=O)n2C)CC1 [Urapidil, 5-Methyl-]	105	121	96.7 (inactive)	108 (inactive)
CS(=O)(=O)Nc1ccc([N+](=O)[O-])cc1Oc1ccccc1 [Nimesulide]	104 ± 4.5	107 ± 2.2	94.4 (inactive)	96.5 (inactive)
CCNC(=O)C1OC(n2cnc3c(NCc4ccccc4)ncnc32)C(O)C1O (stereo unspecified) [N6-Benzyl-5'-N-ethylcarboxamidoadenosine]	77	57.3	103 (inactive)	114 (inactive)
CCN(CC)CCOC(=O)c1ccc(N)cc1.Cl [Procaine hydrochloride]	105	100	91.3 (inactive)	97.8 (inactive)
CCCCCC=CCC(O)C=CC=CC=CC(O)CCCC(=O)O (stereo unspecified) [Leukotriene B4]	105	98.8	93.3 (inactive)	102 (inactive)
Cc1ccc(NC2=CC(=O)c3sc(C)nc3C2=O)cc1	27.9	14.5	122 (active)	104 (inactive)
CC[N+](CC)(CC)CCOc1ccc(C=Cc2ccccc2)cc1.[I-]	99.7	72.2	104 (inactive)	111 (inactive)
CC1(C)OC2CC(=O)OCC23C1CC(=O)C1(C)C3CCC2(C)C(c3ccoc3)OC(=O)C3OC321 (stereo unspecified) [Limonin]	103	104	92.2 (inactive)	90 (inactive)
O=C1NC(=O)c2cc(Nc3ccc(F)cc3)c(Nc3ccc(F)cc3)cc21 [PKCbII/EGFR Inhibitor]	95.1	111	89.7 (inactive)	121 (inactive)
CC1(C)SC2C(NC(=O)C(N)c3ccccc3)C(=O)N2C1C(=O)O (stereo unspecified) [Ampicillin]	103	109	90 (inactive)	108 (inactive)
O=c1ncnc2[nH][nH]cc1-2 [Allopurinol]	103	109	97.1 (inactive)	88.4 (inactive)
COc1cc(OC)cc(-c2cc3cnc(N)nc3nc2NC(=O)NC(C)(C)C)c1	84.2	90.4	101 (inactive)	139 (inactive)
Oc1ccc(O)cc1 [Hydroquinone]	74.9 ± 1.1	76.8 ± 3.5	97.3 (inactive)	118 (inactive)
Cl.NCCNC(=O)c1ccc(Cl)cc1 [Ro 16-6491 hydrochloride]	100	102	94.8 (inactive)	107 (inactive)
O=C(NC(NC(=S)Nc1ccc(F)c([N+](=O)[O-])c1)C(Cl)(Cl)Cl)C(c1ccccc1)c1ccccc1 (stereo unspecified)	58.2	58.3	108 (inactive)	190 (active)
CCCCCCCC/C=C\CCCCCCC(O)C(=O)O (stereo unspecified) [(9Z)-2-hydroxy-9-octadecenoic acid]	100	88.9	102 (inactive)	91.2 (inactive)
COc1cc2nc(N(C)CCCNC(=O)C3CCCO3)nc(N)c2cc1OC (stereo unspecified) [Alfuzosin]	99.7	96.5	97.7 (inactive)	102 (inactive)
CCN(CC)CCOCCOC(=O)C1(c2ccccc2)CCCC1.O=C(O)CC(O)(CC(=O)O)C(=O)O [Carbetapentane citrate]	86.4	89	107 (inactive)	97.4 (inactive)
NS(=O)(=O)c1ccc(N2CCN(CC[C@@H]3OCCc4ccccc43)CC2)cc1	101	102	99.4 (inactive)	104 (inactive)
Cl.O=c1cc(N2CCOCC2)oc2c(-c3ccccc3)cccc12 [LY-294,002 hydrochloride]	82	90.9	82.5 (inactive)	131 (inactive)
CC(C)NCC(O)c1ccc(O)c(O)c1.O=C(O)C(O)C(O)C(=O)O (stereo not drawn) [R(-)-Isoproterenol (+)-bitartrate]	99.2	79.3	99 (inactive)	120 (inactive)
